KDM5B inhibitor = inhibitors of human KDM5B histone demethylase | Q9UGL1 | KDM5B demethylase, FDH-coupled NADH fluorescence (FDH is formaldehyde dehydrogenase) | Potency, µM (top dose mostly 57.7 µM), usual class: inhibitors | hit rate 2.6% among 220,000 | AID 1347165; active means well fitted inhibition curve with a large enough effect; further: 0% is about no effect; nearly all actives have a fitted effect of over 70% in size
Target sequence (Q9UGL1 whole entry, looked up): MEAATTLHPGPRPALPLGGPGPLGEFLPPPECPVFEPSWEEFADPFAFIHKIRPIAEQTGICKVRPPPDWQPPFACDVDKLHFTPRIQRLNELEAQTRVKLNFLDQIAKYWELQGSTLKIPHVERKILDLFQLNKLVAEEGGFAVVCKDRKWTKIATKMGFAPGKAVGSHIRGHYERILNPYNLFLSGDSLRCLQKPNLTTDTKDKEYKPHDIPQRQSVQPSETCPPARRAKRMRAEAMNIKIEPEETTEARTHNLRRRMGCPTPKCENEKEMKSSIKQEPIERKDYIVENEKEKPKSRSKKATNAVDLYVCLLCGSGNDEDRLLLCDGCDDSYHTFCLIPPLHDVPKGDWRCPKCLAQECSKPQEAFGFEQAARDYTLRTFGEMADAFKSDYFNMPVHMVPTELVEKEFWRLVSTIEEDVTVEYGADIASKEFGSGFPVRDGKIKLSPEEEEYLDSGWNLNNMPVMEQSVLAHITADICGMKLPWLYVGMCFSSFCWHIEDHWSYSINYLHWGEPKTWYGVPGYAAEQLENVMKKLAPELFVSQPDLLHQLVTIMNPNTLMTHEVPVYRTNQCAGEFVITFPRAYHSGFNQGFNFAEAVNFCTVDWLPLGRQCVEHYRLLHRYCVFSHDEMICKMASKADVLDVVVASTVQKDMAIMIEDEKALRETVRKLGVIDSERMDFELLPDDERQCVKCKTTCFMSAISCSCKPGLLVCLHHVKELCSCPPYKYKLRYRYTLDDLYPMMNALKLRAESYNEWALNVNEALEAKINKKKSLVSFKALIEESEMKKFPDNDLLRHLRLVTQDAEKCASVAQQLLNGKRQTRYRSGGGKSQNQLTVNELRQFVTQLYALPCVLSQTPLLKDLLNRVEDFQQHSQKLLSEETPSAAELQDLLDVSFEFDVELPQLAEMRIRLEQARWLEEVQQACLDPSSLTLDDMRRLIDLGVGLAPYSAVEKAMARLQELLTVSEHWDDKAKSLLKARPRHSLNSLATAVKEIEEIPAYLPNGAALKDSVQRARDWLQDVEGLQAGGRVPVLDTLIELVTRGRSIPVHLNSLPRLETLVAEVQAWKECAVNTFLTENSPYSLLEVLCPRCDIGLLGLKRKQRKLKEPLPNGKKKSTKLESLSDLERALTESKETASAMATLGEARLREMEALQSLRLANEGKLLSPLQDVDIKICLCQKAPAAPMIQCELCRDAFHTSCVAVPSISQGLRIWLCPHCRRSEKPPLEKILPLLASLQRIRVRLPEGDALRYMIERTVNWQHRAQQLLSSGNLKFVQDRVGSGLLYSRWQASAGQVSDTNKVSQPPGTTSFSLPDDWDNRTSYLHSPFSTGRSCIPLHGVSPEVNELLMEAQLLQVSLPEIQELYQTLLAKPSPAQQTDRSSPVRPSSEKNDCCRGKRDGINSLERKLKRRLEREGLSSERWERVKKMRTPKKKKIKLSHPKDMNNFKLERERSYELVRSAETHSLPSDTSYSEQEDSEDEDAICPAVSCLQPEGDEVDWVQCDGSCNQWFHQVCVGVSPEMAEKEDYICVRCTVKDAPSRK
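KDM5BΔAP (200 nM final) in 50 mM HEPES pH 7.5, 0.01% Tween-20 was preincubated 10 min at RT with compound over a concentration range. Substrate mix (H3K4me3 12.5 µM, α-KG 25 µM, Fe²⁺, ascorbate, NAD⁺, FDH) was added, and NADH fluorescence change over 30 min gave dose-response curves.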
* hit, by the source's call. The sample as a whole holds a higher share of hits than the screen did. Potency means the concentration at half of the fitted maximal effect.

Screening Cc1cccc(OCCc2noc(C3CCN(C(=O)NC(C)(C)C)C3)n2)c1 (stereo not given) returned KDM5B inhibitor inactive.
`CN(Cc1cccc(C#N)c1)C(=O)Cc1cccs1` gave KDM5B inhibitor inactive.
For CC(=O)N1CCc2cc(NC(C)C(=O)Nc3ccccc3OC(F)F)ccc21 (stereo not given) the results were KDM5B inhibitor inactive.
`CCN(c1ccc2c(c1)OCO2)C1CN(C(=O)OC(C)(C)C)C1` gave KDM5B inhibitor 89µM*.
COc1ccc(-c2noc([C@@H]3CCCN3C(=O)c3ccc(F)c(Cl)c3)n2)cc1 was read as KDM5B inhibitor inactive.
Screening O=C1CCC2(CCN1Cc1ccccc1)CCN(S(=O)(=O)c1cccs1)CC2 returned KDM5B inhibitor inactive.
Screening COc1cccc(/C(O)=C2\C(=O)C(=O)N(CCc3ccccc3)C2c2ccc(O)cc2)c1 (stereo not given) returned KDM5B inhibitor inactive.
For COCC(=O)NC1CCC12CCN(Cc1ccc(F)c(F)c1)CC2 (stereo not given) the results were KDM5B inhibitor inactive.
`COCCCNC(=O)c1nc2nc(-c3ccccc3)c(Cl)cc2n1C` gave KDM5B inhibitor inactive.
CC(C)CNC(=O)c1cc(C2CC2)nc2c1c(C1CCCN1)nn2C (stereo not given) was read as KDM5B inhibitor 79µM*.
For CC1CC1C(=O)NCCC(=O)Nc1ccc(C#N)cc1 (stereo not given) the results were KDM5B inhibitor inactive.
For N#Cc1ccccc1CSc1ncc(C(F)(F)F)cc1Cl the results were KDM5B inhibitor inactive.
For COc1cc(SC)ccc1C(=O)Nc1nnc(C(F)(F)F)s1 the results were KDM5B inhibitor inactive.
Screening CC(C)NC(=O)NCc1nnc2n1C(C(=O)NCCc1ccc(Cl)cc1)CC2 (stereo not given) returned KDM5B inhibitor inactive.
`CC(Sc1nc(CN2CCOCC2)nc2ccccc12)c1ccccc1Cl` (stereo not given) gave KDM5B inhibitor inactive.
Screening CS(=O)(=O)N1Cc2ccccc2CC2(CCN(Cc3ccccc3)C2)C1 (stereo not given) returned KDM5B inhibitor inactive.
`Cn1nc(CC(=O)N2CCOCC2)c2ccccc2c1=O` gave KDM5B inhibitor inactive.
For COc1ccc(-c2cc(-c3ccc(N4CCOCC4)nc3)cn3cncc23)cc1 the results were KDM5B inhibitor inactive.
Screening Cc1csc(SC2=CS(=O)(=O)c3ccccc32)n1 returned KDM5B inhibitor inactive.
CN(C(=O)CSc1nc(-c2ccccc2)no1)C1CCCCC1 was read as KDM5B inhibitor inactive.
For Cc1cc(C)c(CNC(=O)c2nc(-c3cccc(O)c3)cc3c2ccn3C)c(=O)[nH]1 the results were KDM5B inhibitor 35µM*.
Screening CCC(C)NC(=O)c1cc2n(n1)CC(c1ccc3c(c1)OCO3)OC2 (stereo not given) returned KDM5B inhibitor inactive.
`COC(=O)c1cnn(-c2ccc(C(=O)Nc3cccc(Cl)c3C)cc2)c1N` gave KDM5B inhibitor inactive.
`COC(=O)[C@@H]1Cc2ncn(Cc3ccc(Cl)cc3)c2CN1S(=O)(=O)Cc1ccccc1` gave KDM5B inhibitor inactive.
`CN1[C@@H](CCC(=O)N2CCN(c3ccccn3)CC2)CNC(=O)[C@@H]2[C@H]1CCN2Cc1cccs1` gave KDM5B inhibitor 28µM*.
For Cc1nc(CCN(C)c2nc(C3CCCC3)nc3c2cnn3C)no1 the results were KDM5B inhibitor inactive.
Screening Cc1noc(C)c1C1CCCN1Cc1cn(-c2ccccc2)nn1 (stereo not given) returned KDM5B inhibitor inactive.
Screening O=C(c1ccn[nH]1)N1CC(c2ncc3c(-c4cccc(C(F)(F)F)c4)nccn23)C1 returned KDM5B inhibitor inactive.
CCc1nc2c(=O)n(CC(=O)N3CCN(c4ccc(Cl)cc4)CC3)nc(C)c2s1 was read as KDM5B inhibitor inactive.
Screening CN(C)c1ncc2c(n1)C(C)(C(=O)Nc1cccc(F)c1)CCC2 (stereo not given) returned KDM5B inhibitor 32µM*.
COC1CCOC2(CCN(C(=O)NCc3ccc(F)cc3)CC2)C1 (stereo not given) was read as KDM5B inhibitor inactive.
For Cc1nc2c(c(-c3ccc(O)cc3)n1)CN(CC1CC1)CC2 the results were KDM5B inhibitor inactive.
For O=C(Nc1cccc2c1CCCC2)N1CCCC(OCc2cccnc2)C1 (stereo not given) the results were KDM5B inhibitor inactive.
For CCC(C)C(=O)Nc1c(C(=O)OC)n(CC2CCCO2)c2ncc(NC(C)CO)cc12 (stereo not given) the results were KDM5B inhibitor 28µM*.
`COCCN1C(=O)C(=O)/C(=C(/O)c2ccccc2)C1c1ccccc1` (stereo not given) gave KDM5B inhibitor inactive.
CCCCOc1ccc(NC(=O)CCC)c2cccnc12 was read as KDM5B inhibitor inactive.
Screening CCn1nccc1C(=O)N1CCN(c2cc(-c3ccccc3)[nH]n2)CC1 returned KDM5B inhibitor inactive.
For Cn1nccc1C(O)c1cc2n(n1)CCN(CC(=O)NCc1ccco1)C2 (stereo not given) the results were KDM5B inhibitor inactive.
CC(C)c1ccc([S+](=O)([O-])c2nnn3c2nc(N2CCC(F)CC2)c2ccccc23)cc1 was read as KDM5B inhibitor inactive.
CCOc1ccccc1C(=O)N1CCN(c2cc(-c3ccc(Cl)cc3)[nH]n2)CC1 was read as KDM5B inhibitor inactive.
For O=C(COc1ccc(Cl)cc1)Nc1c(NC2CCCC2)c2ccccc2oc1=O the results were KDM5B inhibitor inactive.
CCc1noc(-c2ccn3c(CNC(=O)c4cc(F)ccc4F)nnc3c2)n1 was read as KDM5B inhibitor inactive.
Screening O=C(NCCc1cnc[nH]1)c1nc(-c2ccccc2)cc2[nH]ccc12 returned KDM5B inhibitor inactive.
`COc1cccc2cc(S(=O)(=O)N3CCCC(C)C3)c(=O)oc12` (stereo not given) gave KDM5B inhibitor inactive.
COc1ccccc1CC(=O)NCc1nnc2ccc(-c3ccc(C)c(C)c3)nn12 was read as KDM5B inhibitor 32µM*.
For Cc1ccc(C(=O)NCc2ccncc2)c(C)c1 the results were KDM5B inhibitor inactive.
COCCn1ccc2c(C3=CCOCC3)nc(-c3cccc(NC(C)=O)c3)cc21 was read as KDM5B inhibitor 35µM*.
`COc1ccc(-c2cc(-c3ccccc3O)cn3cncc23)cc1` gave KDM5B inhibitor 3.5µM*.
For COc1cc(C(=O)/C=C/c2cccc(OC(C)C(=O)O)c2)ccc1O (stereo not given) the results were KDM5B inhibitor inactive.
Screening O=C(Cc1c[nH]c2ccccc12)OCc1c(Cl)cccc1Cl returned KDM5B inhibitor inactive.
Screening CC(=O)NC1(C)CN(Cc2ccc(-c3cccc(F)c3)nc2)C1 returned KDM5B inhibitor inactive.
Screening S=C(NCc1ccc(Cl)cc1)NC1CCCC1 returned KDM5B inhibitor inactive.
O=C(Cn1nc2c(cc1=O)CCCCC2)Nc1ccc(F)cc1 was read as KDM5B inhibitor inactive.
C[C@H](C(=O)N1CCSCC1)C1CC[C@@]2(C)Cc3sc(Nc4c(Cl)cccc4Cl)nc3[C@@H](C)[C@@H]2[C@H]1O (stereo not given in full) was read as KDM5B inhibitor inactive.
`CCC(C)NC(=O)c1cc(C2CC2)nc2ccccc12` (stereo not given) gave KDM5B inhibitor inactive.
For CCC(C(=O)Nc1ccc2c(c1)CN(Cc1ccccc1OC)C(=O)C(C)O2)c1ccccc1 (stereo not given) the results were KDM5B inhibitor inactive.
`CSc1ccc(C2=NN(C(=O)C(C)C)C(c3ccc4nccnc4c3)C2)cc1` (stereo not given) gave KDM5B inhibitor inactive.
For CC1CCN(CCCNCc2ccccc2)CC1 the results were KDM5B inhibitor inactive.
Screening O=C(NCC1CC1)c1cc(C2CC2)nc2onc(C3CCCNC3)c12 (stereo not given) returned KDM5B inhibitor 89µM*.
`COc1ccc(COCC(O)CNC(=O)C2CC2)cc1` (stereo not given) gave KDM5B inhibitor inactive.
For COc1ccc(-c2cc(=O)n3[nH]c(C(F)(F)F)nc3n2)cc1 the results were KDM5B inhibitor inactive.
For COc1cc(CNc2ccc(N3CCOCC3)c(C(=O)O)c2)cc(Cl)c1OC the results were KDM5B inhibitor inactive.
`O=C(Cn1cccc1-c1nc(-c2ccc3c(c2)OCO3)no1)NCc1ccc(Cl)cc1` gave KDM5B inhibitor inactive.

Assay outcomes (PubChem)
